In PubChem BioAssay AID1159580 (chemical genetic matrix, 2015):
Values joined by “and” are separate entries in the source; they are usually repeats but may differ in a detail not shown here. Identical values can stand only once. In all, about 5,500 compounds went through this assay and about 2,000 (36%) were called active. Not shown: some 18% with an inconclusive outcome. Rule as the data show it: active = normalized growth mostly below about 0.91 (no sharp cut-off); inconclusive = no clear call, values can overlap the other calls; inactive = mostly above about 0.92. The list shows a part of the results.

Assay: chemical genetic growth profiling, strain panel (AID 1159580);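 also: tested at 20 µM; growth read once vehicle control cultures reached saturation at 30 °C; 1 = growth at the plate median or of vehicle wells; lower values mean less growth of the strain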
Details: S. cerevisiae deletion strains, growth OD

Measured: normalized growth

CN1CC(=O)N=C1N
inactive: locus YAL013W, strain DEP1, hits give low values 1.01 | locus YAL021C, strain ccr4, hits give low values 1.01 | locus YAL026C, strain drs2, hits give low values 1.03 | locus YAL030W, strain snc1, hits give low values 1.02 | locus YBL061C, strain skt5, hits give low values 1.03 | locus YBR009C, strain hhf1, hits give low values 1.05 | locus YBR021W, strain FUR4, hits give low values 1 | locus YBR023C, strain chs3, hits give low values 1.03 | locus YBR171W, strain sec66, hits give low values 1.03 | locus YBR229C, strain ROT2, hits give low values 1 | locus YBR231C, strain swc5, hits give low values 1.03 | locus YBR279W, strain paf1, hits give low values 1.03 | locus YCL011C, strain gbp2, hits give low values 1.03 | locus YCL016C, strain dcc1, hits give low values 1.02 | locus YCL029C, strain bik1, hits give low values 0.986 | locus YCL061C, strain MRC1, hits give low values 1.01 | locus YCL069W, strain vba3, hits give low values 1.02 | locus YCR088W, strain abp1, hits give low values 1.01 | locus YDL005C, strain med2, hits give low values 1.02 | locus YDL035C, strain GPR1, hits give low values 1.01 | locus YDL040C, strain nat1, hits give low values 1.01 | locus YDL074C, strain BRE1, hits give low values 1.03 | locus YDL101C, strain DUN1, hits give low values 1.02 | locus YDL134C, strain PPH21, hits give low values 1 | locus YDL185W, strain tfp1, hits give low values 0.992 | locus YDL192W, strain arf1, hits give low values 1 | locus YDR001C, strain nth1, hits give low values 1.01 | locus YDR069C, strain doa4, hits give low values 1.04 | locus YDR101C, strain arx1, hits give low values 0.991 | locus YDR137W, strain rgp1, hits give low values 1.1 | locus YDR159W, strain sac3, hits give low values 1.05 | locus YDR162C, strain NBP2, hits give low values 1.02 | locus YDR195W, strain ref2 0.969 | locus YDR297W, strain sur2, hits give low values 1.02 | locus YDR318W, strain mcm21, hits give low values 0.997 | locus YDR334W, strain swr1, hits give low values 1.02 | locus YDR335W, strain msn5, hits give low values 1.03 | locus YDR388W, hits give low values 0.997 | locus YDR392W, strain spt3, hits give low values 1.02 | locus YDR502C, strain sam2, hits give low values 0.995 | locus YEL003W, strain gim4, hits give low values 1.04 | locus YEL037C, strain rad23, hits give low values 1.01 | locus YEL061C, strain CIN8 (second series), hits give low values 1.02 | locus YEL061C, strain CIN8, hits give low values 1.01 | locus YER015W, strain faa2, hits give low values 1.02 | locus YER016W, strain bim1, hits give low values 1.02 | locus YER110C, hits give low values 0.992 | locus YER111C, strain swi4, hits give low values 1.04 | locus YER155C, strain BEM2 (second series), hits give low values 1.06 | locus YER155C, strain BEM2, hits give low values 1.01 | locus YER167W, strain BCK2, hits give low values 1.01 | locus YFR010W, strain ubp6, hits give low values 1.03 | locus YGL078C, strain dbp3, hits give low values 0.995 | locus YGL086W, strain mad1, hits give low values 0.998 | locus YGL167C, strain pmr1, hits give low values 1.03 | locus YGL173C, strain kem1, hits give low values 1.03 | locus YGL227W, strain vid30, hits give low values 1.02 | locus YGL240W, strain doc1, hits give low values 1.05 | locus YGL248W, strain PDE1, hits give low values 1.01 | locus YGL253W, strain hxk2, hits give low values 1.02 | locus YGR078C, strain PAC10, hits give low values 1.01 | locus YGR135W, strain pre9, hits give low values 1 | locus YGR229C, strain SMI1, hits give low values 1.02 | locus YGR252W, strain gcn5, hits give low values 0.965 | locus YHR013C, strain ard1, hits give low values 1.06 | locus YHR027C, strain rpn1, hits give low values 1.02 | locus YHR030C, strain SLT2, hits give low values 1.01 and 0.962 | locus YHR079C, strain IRE1 (second series), hits give low values 0.994 | locus YHR079C, strain IRE1, hits give low values 0.966 | locus YHR094C, strain hxt1, hits give low values 0.994 | locus YHR129C, strain ARP1, hits give low values 1.01 | locus YHR142W, strain chs7, hits give low values 0.996 | locus YHR200W, strain rpn10, hits give low values 0.997 | locus YIL066C, strain RNR3, hits give low values 1.02 | locus YIL073C, strain SPO22, hits give low values 1.03 | locus YIL125W, strain kgd1, hits give low values 0.988 | locus YIR030C, strain dcg1, hits give low values 0.998 | locus YJL092W, strain hpr5, hits give low values 1.01 | locus YJL095W, strain BCK1 (second series), hits give low values 1.03 | locus YJL095W, strain BCK1, hits give low values 1.03 and 0.956 | locus YJL115W, strain asf1, hits give low values 1.02 | locus YJL129C, strain trk1, hits give low values 1.04 | locus YJL134W, strain LCB3, hits give low values 1.01 | locus YJL154C, strain vps35, hits give low values 1.02 | locus YJL164C, strain tpk1, hits give low values 1.05 | locus YJL166W, strain qcr8, hits give low values 1.03 | locus YJL168C, strain set2, hits give low values 1 | locus YJL187C, strain SWE1 (second series), hits give low values 1.02 | locus YJL187C, strain SWE1, hits give low values 1.03
